Rows were chosen to be rich in hits. Some 2.7% of all compounds tested hit in one or more screens of this group.
RXFP1 antagonist: RXFP1 (human) relaxin receptor antagonism; Q9HBX9; HEK293-RXFP1, relaxin-stimulated cAMP HTRF, 30 min; hits give low values; activity change, negative = inhibition, % at 57.5 µM; 350,000 compounds, 0.59% hits; AID 1259400;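 active = activity change of -60% or lower, but not beyond a set lower limit; inconclusive = change between -60% and -40%, or beyond the set limit; inactive = change above -40%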; note: % is set by controls: 0 for no effect and ±100 for the full control effect
pAkt inh: Akt phosphorylation inhibition. Neuro2A IGF-stimulated pAkt S473 HTRF, 20 min; hits give low values. activity change, % for hits at 50 µM. 360,000 compounds, 0.32% hits; in the data active = activity change below about -80%; inconclusive = mostly about -51% to -80%; note: % is set by controls: 0 for no effect and ±100 for the full control effect
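Single-point screen (50 µM final compound) in Neuro2A cells stimulated 20 min with 6 nM IGF at 37 deg C. After lysis, Ser473-phosphorylated Akt read by HTRF (ex 330 nm, em 615/665 nm) as the 665/615 ratio.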
gsp antagonist: antagonists of gsp mutant (McCune-Albright syndrome); gsp-mutant cells, cAMP HTRF, 30 min; Potency, µM (series often up to 76.9 µM), without a hit: at the highest dose activity change, negative = inhibition, actives largely listed as inhibitors; AID 624288; 340,000 compounds, 0.4% hits; calls by dose curve; cell line not stated here;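 note: intracellular cAMP measured with PDE inhibitor Ro 20-1724 present during compound exposure; potency is the fitted concentration of half-maximal effect; % is set by controls: 0 for no effect and ±100 for the full control effect; nearly all actives have a fitted effect of over 65% in size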
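Cells in G418 medium, seeded 16-24 h, 37C; buffer exchange to DPBS + 1 mM CaCl2, 0.5 mM MgCl2, 0.05% BSA; cpds in DMSO + […] (300 uM stock), 30 min 37C; HTRF cAMP detection.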
gsp ag: activates gsp, the McCune-Albright syndrome mutation; AID 624287; gsp mutant cells, cAMP HTRF, 30 min; Potency, µM (highest dose often 76.9 µM), for the others: at the top dose activation (cAMP increase), actives largely listed as activators; 340,000 compounds, 0.13% hits; active = well fitted activation curve with a large enough effect; inconclusive = small, poorly fitted or top-dose-only effect, or another doubt; inactive = no such curve, though single readings can be large or run the other way; cell line not stated here;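 note: phosphodiesterase inhibitor Ro 20-1724 added with compounds to block cAMP breakdown; potency is the fitted concentration of half-maximal effect; nearly all actives have a fitted effect of over 60% in size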
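Cells stably selected in G418 were plated at 2000/well, grown 16-24 hr, then given compounds in DMSO with the PDE inhibitor […] (300 uM solution added) for 30 min at 37C; cAMP was read by HTRF.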
RXFP1 ag: agonists of human relaxin receptor RXFP1. 370,000 compounds, 0.3% hits. AID 2676. HEK293T-RXFP1 cAMP TR-FRET, 30 min; response scale: percent of porcine relaxin response, buffer zero. Potency, µM (highest dose often 57.5 µM), for the others: top-dose activation, usual class: activators; active = well fitted activation curve with a large enough effect; inconclusive = small, poorly fitted or top-dose-only effect; note: potency is the fitted concentration of half-maximal effect; % is set by controls: 0 for no effect and ±100 for the full control effect; nearly all actives have a fitted effect of over 60% in size
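HEK293T cells stably expressing RXFP1 were pretreated with the PDE4 inhibitor Ro 20174, exposed to compounds for 30 min at 37C, lysed, and cAMP was read by TR-FRET. Data normalized to buffer (basal) and 29 nM porcine relaxin (100%).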
ClpP mod: qHTS Assay for Activators of ClpP | ATP-dependent Clp protease proteolytic subunit (Bacillus subtilis (strain 168)), P80244 | 340,000 compounds, 1.9% hits | purified B. subtilis ClpP, FRET peptide cleavage, 20 min | Potency, µM (titrated, usually from 57.5 µM), for inactives: at the top dose activity change, negative = active; active = well fitted falling curve with a large enough effect; inconclusive = small, poorly fitted or top-dose-only effect; inactive = no such curve, though single readings can be large or run the other way; note: potency is the fitted concentration of half-maximal effect; the source files actives as falling curves though it sought activators and does not explain the sign; nearly all actives have a fitted effect of over 65% in size
Target sequence (P80244 whole entry, looked up): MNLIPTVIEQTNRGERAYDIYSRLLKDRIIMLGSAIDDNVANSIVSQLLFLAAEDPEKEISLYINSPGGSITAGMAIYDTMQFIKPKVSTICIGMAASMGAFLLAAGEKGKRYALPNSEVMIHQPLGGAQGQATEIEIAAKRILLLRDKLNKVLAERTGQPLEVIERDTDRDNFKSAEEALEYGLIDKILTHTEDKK
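Buffer: 100 mM Tris/HCl pH8, 100 mM KCl, 0.05% low protease BSA, 2.5% glycerol, 0.01% Tween-20. ClpP 10 microg/mL final; 20 min RT; delta FRET normalized to ADEP and DMSO controls.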
An asterisk follows results filed as active; i = inactive; ? = inconclusive; · = not tested or not shown; [ ] = another dose, or the depositor's remark.

SMILES	RXFP1 antagonist	pAkt inh	gsp antagonist	gsp ag	RXFP1 ag	ClpP mod
O=C(c1cc(O)c(O)c(O)c1)c1ccc(O)c(O)c1O	-14	·	·	·	·	·
Cc1cc(C)c2oc(-c3cccc(N)c3)nc2c1	17	i	2%	10%	-3%	4%
Cc1ccc(-n2nc3ccc(NC(=O)/C=C/c4ccco4)cc3n2)cc1	-29	i	3%	-9%[15.4 µM]	4%	28µM*
COc1ccc2c(C)cc(N3CCN(c4ccc(F)cc4)CC3)nc2c1	-8	i	-1%	7%	1%	28µM*
CC1CCN(S(=O)(=O)c2ccc(Cl)cc2)CC1	7	i	50µM*	-2%	0%	-4%
c1cc2ccc3ccc(-n4cnnn4)c4ccc(c1)c2c34	-16	i	10%	14%	1%	28µM*
COc1ccccc1NC(C)C(=O)c1c[nH]c2ccccc12 (configuration not stated)	·	·	·	·	·	0%
C/C(=C\C(=S)Nc1ccccc1)Nc1cccc2ccccc12	-6	i	-11%	-16%	8%	?
CCOc1ccccc1N(CC)C(=O)c1cc2c(=O)n(CC)c3ccccc3c2s1	·	·	·	·	-1%	-14%
S=c1nc(-c2ccccc2)c(-c2ccccc2)n[nH]1	-5	i	-10%	-96%	22%	0%
CC(C)(C)C(=O)COC(=O)c1cc(-c2ccncc2)nc2ccccc12	-67*	i	-14%	-7%[15.4 µM]	4%	·
CCN(CC)CC(O)Cn1c(C)c(-c2ccccc2)c2cc([N+](=O)[O-])ccc21 (configuration not stated)	-89*	i	15%	18%	2%	·
CCCc1nnc(NC(=O)CN2CCN(C)CC2)s1	-1	i	-6%	-19%	0%	0%
Cc1c(C)c2ccc(OCC(=O)c3ccccc3)cc2oc1=O	-2	i	35µM*	?	22%	?
COc1ccc(C(=O)O)cc1NC(=S)NC(=O)C(c1ccccc1)c1ccccc1	-116*	i	6%	-27%	3%	4%
COc1cccc(CN(C)C(=O)c2cc(S(=O)(=O)NC3CCCCC3)ccc2C)c1OC	-2	i	-5%	9%	0%	-3%
CN(C)C(=O)c1cccc(-c2csc(N3CCC(C(N)=O)CC3)n2)c1	·	·	·	·	0%	·
CCCCCCOc1ccc(CC(=O)O)cc1	·	·	·	·	·	-3%
CCCCc1[nH]c(=O)c(C#N)c2c1CSC(C)(C)C2	-3	i	5%	-19%	-1%	?
CC(=O)c1ccc(N2CCN(C(=O)CCCCn3c(=O)[nH]c4ccccc4c3=O)CC2)cc1	-1	·	·	·	4%	-5%
CCN(CC)c1nc(-c2nn[nH]n2)nc(N(CC)CC)n1	0	i	40µM*	?	3%	-2%
Cc1ccc(CN2CCOCCS2(=O)=O)cc1	·	·	·	·	·	-2%
Cc1ccc(C(=O)N2CCN(c3ccccc3F)CC2)cc1NC(=O)c1nsc2ccccc12	-25	·	·	·	3%	-18%
COCCn1c(=O)[nH]c2cc(C(=O)Nc3cc(OC)c(OC)c(OC)c3)ccc2c1=O	-8	i	2%	-5%	1%	·
CC(=O)Nc1ccc(C(=O)Nc2nc(-c3cccnc3)cs2)cc1	-9	i	-6%	3%[15.4 µM]	0%	11µM*
SMILES	RXFP1 antagonist	pAkt inh	gsp antagonist	gsp ag	RXFP1 ag	ClpP mod
COC(=O)C1=CN(Cc2ccc(OC)c(OC)c2)C=C(C(=O)OC)C1c1ccccc1F	-1	i	-13%	-3%	7%	4%
CCC(CC)C(C(=O)NCc1ccccc1)N1CCN(C(=O)C2CCCO2)CC1 (configuration not stated)	·	i	·	·	·	0%
C=CCOC(=O)COc1ccc2c(C)c(C)c(=O)oc2c1	-3	i	-13%	16%	5%	13µM*
O=C(CCC1N=C2c3ccccc3N=C(SCc3cccc(Cl)c3)N2C1=O)NCc1ccco1 (configuration not stated)	1	i	-11%	4%	0%	35µM*
CC(C)Cc1[nH]c(=O)c(C#N)c2c1COC(C)(C)C2	14	i	7%	-9%	0%	?
COC(=O)c1cc2c(ccn2-c2ccc(F)cc2)n1CC(=O)C(C)(C)C	0	i	-12%	7%	1%	25µM*
COc1ccccc1S(=O)(=O)Cc1ccc(C(=O)N2CCN(c3ccccc3)CC2)o1	-16	-124%*	?	0%	-3%	1%
COc1ccc2c(c1)C(=O)N1[C@H]3c4cc(Cl)ccc4OC[C@@H]3[C@H](c3ccccc3)[C@]1(C)C(=O)N2	·	i	-3%	22%	·	18µM*
CCOc1ccc(C(=O)Nc2ccc3oc(-c4cccnc4)nc3c2)cc1	2	·	·	·	-42%	-12%
CC(Oc1ccccc1)C(=O)N=C1SC2CS(=O)(=O)CC2N1c1cccc(F)c1 (configuration not stated)	5	i	-18%	3%	1%	2%
Cc1ccc(O)c(-c2n[nH]c3c2C(c2ccccc2F)N(Cc2ccco2)C3=O)c1 (configuration not stated)	-69*	·	·	·	-2%	-2%
CCCCCCSc1cc(-c2nc3cc(C)ccn3c2NCCCC)ccc1OC	·	i	-3%	·	8%	16µM*
O=c1[nH]c(NCCO)nc2c1C1(CCCCC1)Cc1ccccc1-2	-12	i	-2%	5%	6%	32µM*
Cc1ccc(-n2c(=O)c3sccc3n(Cc3cc(=O)n4ccccc4n3)c2=O)cc1F	·	·	·	·	4%	·
Cc1ccc(C(C)C)c(OCC(=O)Nc2cccc(-c3nc4ncccc4o3)c2)c1	·	·	·	·	4%	22µM*
Cc1ccc(CNC(=O)c2cc3c(=O)n(Cc4cccnc4)ccc3nc2C)cc1	-13	·	·	·	3%	28µM*
CCOc1ccc2[nH]c(C)c(CN3CCN(CC)CC3)c(=O)c2c1	-9	-122%*	8%	?	-1%	16µM*
C[C@]12CCC(=O)C=C1[C@@H]1C[C@@H]1[C@H]1[C@@H]3[C@@H]4C[C@@H]4[C@@]4(CCC(=O)O4)[C@@]3(C)CC[C@@H]12	-25	·	·	·	·	·

Bioassay records as filed in PubChem BioAssay.
